Consider 58 molecules from PubChem BioAssay AID624126 (The Scripps Research Institute Molecular Screening Center, 2012).

Each structure is given as a SMILES string. About 1,400 (0.39%) of roughly 360,000 compounds were called active. The full list was thinned out, with actives kept by preference. Values without a mark were called inactive.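 The calls were made as follows: active = activation above its plate's cutoff, the mean activation of sample wells plus 3 SD; inactive = the rest.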

In the test the target is Muscarinic acetylcholine receptor M4 (Homo sapiens) (UniProt P08173). Put plainly: human M4 muscarinic receptor positive allosteric modulators, primary screen, CHO-K1 cells, Fluo-8 calcium fluorescence (AID 624126). The conditions noted are these: CHO-K1 hM4/Gqi5, Fluo-8 calcium fluorescence, ACh EC20; at 3 µM; hits give high values; 0% = ACh EC20, 100% = maximal ACh.
Chain of Muscarinic acetylcholine receptor M4 (Homo sapiens) (P08173 whole entry, looked up): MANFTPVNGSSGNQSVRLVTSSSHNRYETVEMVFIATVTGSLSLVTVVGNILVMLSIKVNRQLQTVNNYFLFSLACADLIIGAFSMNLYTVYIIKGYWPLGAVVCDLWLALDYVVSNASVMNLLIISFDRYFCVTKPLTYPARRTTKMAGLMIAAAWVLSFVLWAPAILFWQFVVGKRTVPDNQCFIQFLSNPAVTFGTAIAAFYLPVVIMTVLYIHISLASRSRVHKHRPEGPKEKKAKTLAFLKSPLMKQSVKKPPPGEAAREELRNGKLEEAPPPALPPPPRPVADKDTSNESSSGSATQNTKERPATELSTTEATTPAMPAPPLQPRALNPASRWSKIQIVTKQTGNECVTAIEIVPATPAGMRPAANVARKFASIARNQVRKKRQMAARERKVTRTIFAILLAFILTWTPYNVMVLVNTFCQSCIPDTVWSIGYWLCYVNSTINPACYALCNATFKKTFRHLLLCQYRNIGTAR
In the case of `Cc1ccc(S(=O)(=O)N2CCN(C(=O)COC(=O)c3c(C)cc(C)cc3C)CC2)c(C)c1`, the activation was -3.37%.
As to `Cc1ccc(S(=O)(=O)N2CCN(C(=O)CSc3cc(C)ccc3C)CC2)c(C)c1`, the activation is 18.8% (active).
As to `CCOC(=O)c1cc(C(C)C)sc1NC(=O)COC(=O)c1nccnc1N`, the activation was 17%.
For `Cc1c(C=O)c2ccccc2n1CC(=O)O` the value was 4.05%; for `O=C(CN1CCCC1)Nc1sc2c(c1C(=O)Nc1ccccc1)CCCC2`, 0.04%; for `COc1ccc(C(=O)Nc2ccc(S(=O)(=O)Nc3onc(C)c3C)cc2)cc1OC`, 31.2% (active).
The result for `C/C(CC(=O)Nc1ccc(C)cc1C)=N\NC(=O)C(C)C` reads 2.54%.
The result for `COc1ccc(NC(=O)C(C)SCc2ccccc2)cc1` (stereo not drawn) reads 0.44%.
Consider `Cc1nc(N)sc1N=Nc1c(C)n(C)n(-c2ccccc2)c1=O`, for which the activation is 3.22%.
`Cc1ccccc1CCNC(=O)C1CCC(=O)N(Cc2ccc(Cl)cc2)C1` (stereo not drawn): the activation is -4.94%.
Consider `O=C1NC[C@@H](c2ccccc2)OC(=O)[C@H](Cc2ccc(F)cc2)CC/C=C/C[C@H]1CC(=O)N(CCO)Cc1ccccc1`, for which the activation was -11.5%.
On to `O=C(O)CCn1cc(/C=C/C(=O)c2ccc(Cl)cc2)c(-c2cccc(Br)c2)n1`, for which the activation is -5.08%.
The result for `CCc1nnc(NS(=O)(=O)c2ccc(NC(=O)c3cccc(OC(F)(F)C(F)F)c3)cc2)s1` reads 13.1% (active).
With `O=C(c1ccccc1)N1CCN(c2ccc([N+](=O)[O-])c(NCc3ccco3)c2)CC1`, the activation is 21.4% (active).
For `COc1ccc(C(=O)N/N=C2\CCS(=O)(=O)c3ccc(F)cc32)cc1OC`, the activation is 2.71%.
For `O=C(c1[nH]ncc1-c1ccc(Cl)cc1)C1CO1` (stereo not drawn) the value was -6.34%; for `O=C(Nc1ccc(F)cc1)C1CCCN(S(=O)(=O)c2ccc(-n3cnnn3)cc2)C1` (stereo not drawn), 8%.
The result for `CN(CC(=O)NCCc1ccc(S(N)(=O)=O)cc1)CC(=O)Nc1ccc(F)c(F)c1F` reads 0.07%; that for `Cc1ccc(SCC2=NNC(=O)C2)cc1`, -0.52%; that for `CCCCCCn1cc(C(=O)O)c(=O)c2cc(F)c(N3CCCCC3)cc21`, -1.05%.
With `COCCCNC(=O)Cn1cc(/C=C(\C#N)C(=O)N2CCN(c3ccccc3)CC2)c2ccccc21`, the activation was 6.26%.
For `Cc1nc2sc(C(c3ccco3)N3CCOCC3)c(O)n2n1` (stereo not drawn) the value was 31.4% (active).
For `Cc1ccc(S(=O)(=O)CCC(=O)OCc2ccccc2)cc1` the value was 1.2%; for `Cc1cc(C)c(S(=O)(=O)Nc2c(C)n(C)n(-c3ccccc3)c2=O)cc1[N+](=O)[O-]`, -0.44%.
`Cn1c(SCC(=O)c2ccc(F)cc2)nnc1-c1ccccn1`: the activation is -3.85%.
On to `COC(=O)c1c(NC(=O)COC(=O)[C@@H](NS(=O)(=O)c2ccccc2)C(C)C)sc2c1CCC2`, for which the activation is -4.52%.
For `Cc1cc(C)cc(C(=O)NC(=S)Nc2ccc3[nH]c(=O)[nH]c3c2)c1` the value was 5.23%; for `COC(=O)c1ccc(CNC(=O)C2CCC(=O)N(Cc3cccc(F)c3)C2)cc1` (stereo not drawn), 2.75%; for `CC(C)(C)CC(=O)Nc1nnc(SCC(=O)NCc2cccs2)s1`, -0.98%.
For `CC(Oc1ccccc1)C(=O)Nc1c2c(nn1-c1ccccc1)CS(=O)C2` (stereo not drawn) the value was -0.93%; for `CC(C)CCN1C(=O)c2ccc(C(=O)Nc3cccc(S(N)(=O)=O)c3)cc2C1=O`, 23.1% (active).
For `COCCn1nnnc1C(c1cc2ccc(OC)cc2[nH]c1=O)N1CCc2ccccc2C1` (stereo not drawn) the value was -1.22%; for `CCN(C(=O)COC(=O)c1ccc(COc2ccc3c(C)cc(=O)oc3c2)cc1)C1CCS(=O)(=O)C1` (stereo not drawn), -5.76%; for `OC[C@@H]1CN(Cc2ccc(Cl)cc2)C[C@H](n2cnc3c(NCc4ccncc4)ncnc32)O1`, -0.98%.
Regarding `O=C(NCCCn1ccnc1)/C(=C\c1ccccc1F)NC(=O)c1ccccc1`, the activation was -3.09%.
The result for `CCn1cc(C(=O)NCCO)c(=O)c2cc(F)c(N3CCN(C)CC3)cc21` reads -4.27%; that for `CN1CCN(C(=O)N2c3ccccc3CCc3ccccc32)CC1`, -20.3%.
On to `O=C(Nc1ccc(C2CC2(Cl)Cl)cc1)c1cccc([N+](=O)[O-])c1` (stereo not drawn), for which the activation is -15.5%.
For `CCC(=O)c1cc(F)ccc1OCC(=O)Nc1ccc2c(c1)OCCO2` the value was -4.48%.
For `Cc1c(C=O)c2ccccn2c1C(=O)c1ccncc1` the value was 30.8% (active).
The result for `COC(=O)[C@]12CCCCC=C1N(Cc1ccc3c(c1)OCO3)C(=O)[C@H](CC(=O)NCc1cccs1)C2` reads -4.76%; that for `CC(NC(=O)COc1ccccc1)C(=O)NC1=NCCS1` (stereo not drawn), 8.32%; that for `O=C(NCc1ccc2c(c1)OCO2)c1c(-c2ccsc2)sc2ccccc12`, -3.52%.
On to `CCCCN1C(=O)c2ccc(C(=O)Nc3ccc(S(=O)(=O)N(C)C)cc3)cc2C1=O`, for which the activation was -10.2%.
On to `CCOc1cc(C)c(Cl)cc1S(=O)(=O)n1nnc2ccccc21`, for which the activation is 6.7%.
For `CCC/C(C)=N\Nc1nc2c(c(=O)n(C)c(=O)n2C)n1C` the value was -1.33%.
Take `CCOC(=O)c1cnc2ccc(F)cc2c1Nc1ccc2c(c1)OCCO2`: the activation was 27.1% (active).
For `CN(C)C(=O)N1CCNCC1` the value was 4.12%; for `O=C(C(NS(=O)(=O)c1cccc2nsnc12)c1ccccc1)N1CCN(c2ccccn2)CC1` (stereo not drawn), -11.9%.
For `O=C(c1ccc(S(=O)(=O)NCc2ccco2)cc1)N1CCN(c2ccccc2)CC1` the value was 18.3%.
For `Cc1noc(C)c1NC(=O)N(C)C[C@@H]1Oc2cc(Br)ccc2S(=O)(=O)N([C@@H](C)CO)C[C@H]1C` the value was 3.07%; for `NCC(=O)c1cccc2ccc[n+]([O-])c12`, 17.3% (active).
Regarding `Cc1cc(C)c(S(=O)(=O)NCCCN2CCOCC2)cc1Br`, the activation is -4.24%.
The result for `Cc1ccc(-c2cc(C(=O)NCc3cn(C)nc3C)c3cc(Br)ccc3n2)cc1` reads -8.1%; that for `Cn1c(-c2ccc(C(=O)c3ccccc3)s2)nc2ccccc21`, 0.98%.
Consider `CCc1cc(C(=O)Nc2nnc(C3CC3)s2)sc1C`, for which the activation was 6.5%.
As for `CC(C)NC(=O)C(=O)N/N=C/c1ccco1`, the activation was 23.7% (active).
For the molecule `O=C(OC12CC3CC(CC(C3)C1)C2)c1ccc(NCc2cc(O)ccc2O)cc1`, the activation is 15.5% (active).
